We go through 14 compounds from PubChem BioAssay (NCI).

Some test systems named below: HCT-15 colon; HT29 colon; SNB-75 CNS; SNB-19 CNS; U251 CNS; PC-3 prostate; SK-MEL-5 melanoma; UACC-62 melanoma; LOX IMVI melanoma; SK-MEL-28 melanoma.
Assay in all cases: NCI-60 one-dose screen, 48 h (100 = growth as untreated, 0 = no growth, -100 = all killed)
Holding throughout (settings): 10 µM unless noted

Structures are written as SMILES. About 83,000 compounds went through this panel and 20% of them were active in at least one assay; those are over-represented in the sample as a whole.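 Method: cells in 96-well plates; compound added at one concentration; 48 h incubation; percent growth measured; values under 10 scored active.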 A number with no mark means an inactive call. Activity calls are given as the source filed them.

`O=C(CN1CCN(c2ccc(Cl)cc2)CC1)N1CCN(c2nnc(-c3ccc(Cl)cc3)c(-c3ccc(Cl)cc3)n2)CC1`: the growth was 59% in the experiment on HCT-15 colon; 57.3% in the experiment with HT29 colon; 75.6% in the experiment on SNB-75 CNS; 78% in the experiment on SNB-19 CNS; 74.2% in the experiment on U251 CNS; 30.5% with PC-3 prostate. Moreover, the growth in the experiment on SK-MEL-5 melanoma was 58.2%; in the experiment on UACC-62 melanoma, 69.9%; with LOX IMVI melanoma it was 51.8%; in the experiment with SK-MEL-28 melanoma, 93.6%.
Take `Cc1cc2c(cc1C)[n+](Cc1ccc3ccccc3c1)cn2Cc1ccc2ccccc2c1`: the growth in the experiment with HCT-15 colon is -77.4% (active); with HT29 colon, -83.3% (active); with SNB-75 CNS, -73.6% (active); in the experiment with SNB-19 CNS, -77.2% (active); in the experiment with U251 CNS, -91.6% (active); with PC-3 prostate, -84% (active). Besides, the growth was -99.2% (active) in the experiment on SK-MEL-5 melanoma, -80.5% (active) in the experiment on UACC-62 melanoma, -86.7% (active) in the experiment on LOX IMVI melanoma and -91.9% (active) with SK-MEL-28 melanoma.
On to `CCOc1cc(/C=C/C(=O)CC(=O)/C=C/c2ccc(OC(=O)CNCCN(CC)CC)c(OCC)c2)ccc1OC(=O)CNCCN(CC)CC`, for which the growth was -59.1% (active) with HCT-15 colon; -88% (active) with HT29 colon; -15.1% (active) with SNB-75 CNS; 11.4% in the experiment on SNB-19 CNS; -60.1% (active) in the experiment with U251 CNS; -18.5% (active) in the experiment on PC-3 prostate. The growth with SK-MEL-5 melanoma is -90.1% (active); in the experiment with UACC-62 melanoma it was -70.9% (active); with LOX IMVI melanoma it was -82.3% (active); in the experiment on SK-MEL-28 melanoma, -57.1% (active).
Consider `CSc1nc2nc3c(c(-c4ccc(C)cc4)c2c(=O)[nH]1)CN(C)C/C3=C\c1ccc(C)cc1`, for which the growth in the experiment on HCT-15 colon was 116%; in the experiment on HT29 colon it was 103%; with SNB-75 CNS it was 93%; with SNB-19 CNS it was 97.3%; in the experiment on U251 CNS, 91.2%; in the experiment on PC-3 prostate, 98.5%. Also, the growth in the experiment with SK-MEL-5 melanoma was 77.1%; in the experiment with UACC-62 melanoma, 93.8%; with LOX IMVI melanoma, 90%; with SK-MEL-28 melanoma it was 111%.
Turning to `Oc1ccc(/C=N/Nc2nc3ccccc3s2)c(O)c1`, the growth in the experiment with HCT-15 colon is 30.9%; in the experiment with HT29 colon it was 67.3%; with SNB-75 CNS it was 28.5%; in the experiment on SNB-19 CNS, 52.5%; in the experiment on U251 CNS, 25.4%; in the experiment with PC-3 prostate, 32.5%. Also, the growth in the experiment on UACC-62 melanoma was 35.8%; with LOX IMVI melanoma, 21.3%; in the experiment with SK-MEL-28 melanoma, 50.7%.
On to `CCN(CC)c1ccc(C(=C2C=CC(=[N+](CC)Cc3cccc(S(=O)(=O)O)c3)C=C2)c2ccc(N(CC)Cc3cccc(S(=O)(=O)O)c3)cc2)cc1`, for which the growth was 85.1% in the experiment on HCT-15 colon; 12.8% with HT29 colon; 33.2% with SNB-75 CNS; 56.9% with SNB-19 CNS; 20.8% with U251 CNS; -3.18% (active) in the experiment with PC-3 prostate. The growth in the experiment on SK-MEL-5 melanoma is 54%; with UACC-62 melanoma, 63.8%; with LOX IMVI melanoma it was 35.4%; with SK-MEL-28 melanoma it was 30.3%.
Turning to `C/C(=C\CCc1ccoc1)CC/C=C(\C)CCCNc1ccc(F)cc1`, the growth in the experiment on HCT-15 colon was 93.3%; in the experiment on HT29 colon, 78.8%; in the experiment on SNB-75 CNS, 94.3%; with SNB-19 CNS it was 97.7%; with U251 CNS it was 94.2%; in the experiment with PC-3 prostate it was 94.9%. For the same compound, the growth in the experiment with SK-MEL-5 melanoma was 99.9%; in the experiment on UACC-62 melanoma, 83.8%; in the experiment with SK-MEL-28 melanoma, 96.6%.
As to `O=C(NC1CCCCC1)c1ccc(Nc2ncnc3c2cnn3-c2ccccc2)cc1`, the growth in the experiment on HCT-15 colon is 66.6%; in the experiment on HT29 colon, 70.2%; in the experiment on SNB-75 CNS, -20.3% (active); in the experiment with SNB-19 CNS it was 48.7%; in the experiment on U251 CNS it was 40.2%; in the experiment with PC-3 prostate, 53.3%. For the same compound, the growth in the experiment on SK-MEL-5 melanoma was 75.4%; with UACC-62 melanoma, 63.9%; with SK-MEL-28 melanoma it was 62.2%.
For the compound `CCOC(=O)/C(=C/CC/C(C)=C/CC/C(C)=C/CCc1ccoc1)CC(=O)N1CCCCC1`, the growth is 69.2% in the experiment on HCT-15 colon; 55.5% in the experiment on HT29 colon; 82.6% in the experiment on SNB-75 CNS; 36% in the experiment with SNB-19 CNS; 66.6% with U251 CNS; 28.7% in the experiment on PC-3 prostate. Moreover, the growth with SK-MEL-5 melanoma was 9% (active); in the experiment with UACC-62 melanoma, 23.8%; in the experiment on SK-MEL-28 melanoma it was 36.8%.
For `O=[N+]([O-])c1cc([N+](=O)[O-])c(N2CCCC2)cc1NN=C(c1ccc(O)cc1)c1ccc(O)cc1`, the growth in the experiment on HCT-15 colon is 46.9%; in the experiment on HT29 colon, 78.2%; in the experiment with SNB-75 CNS, 71.8%; in the experiment with SNB-19 CNS, 37.3%; in the experiment on U251 CNS, 68.5%; in the experiment on UACC-62 melanoma it was 63.1%. For the same compound, the growth with LOX IMVI melanoma was 41.6%; with SK-MEL-28 melanoma it was 97.1%.
For the compound `CCOC(=O)CCN(c1c(Cl)ssc1=O)C(C)C`, the growth in the experiment on HCT-15 colon was 113%; in the experiment on HT29 colon, 102%; with SNB-75 CNS, 97.8%; in the experiment with SNB-19 CNS it was 109%; in the experiment on U251 CNS, 101%; in the experiment on SK-MEL-5 melanoma, 97.7%. In addition, the growth in the experiment with UACC-62 melanoma was 97.8%; with LOX IMVI melanoma, 94.4%; in the experiment on SK-MEL-28 melanoma, 93.4%.
With `CC(=O)O[C@H]1CC[C@@]2(C)C(=CC[C@@H]3[C@@H]2CC[C@]2(C)C(c4cccnc4)=CC[C@@H]32)C1`, the growth is 51.4% in the experiment with HCT-15 colon; 22.1% in the experiment with HT29 colon; 51% in the experiment with SNB-75 CNS; 72.3% in the experiment on SNB-19 CNS; 53% in the experiment on U251 CNS; 20.9% in the experiment with SK-MEL-5 melanoma. The growth is 44.1% in the experiment on UACC-62 melanoma, 63.4% in the experiment with LOX IMVI melanoma and 44.4% with SK-MEL-28 melanoma.
For the compound `COc1cnc2c(c1)C(=O)c1c-2n(CCCN2CCOCC2)c(=O)c2cc(F)ccc12`, the growth in the experiment with HCT-15 colon was 8.29% (active); in the experiment with HT29 colon it was -27.5% (active); with SNB-75 CNS, -19.1% (active); with SNB-19 CNS, 14.5%; with U251 CNS, -27.7% (active); with SK-MEL-5 melanoma it was -95.1% (active). For the same compound, the growth was -52% (active) in the experiment on UACC-62 melanoma, -50.3% (active) with LOX IMVI melanoma and 18.6% in the experiment on SK-MEL-28 melanoma.
`Cc1cc(Cl)ccc1Nc1nc(C(F)(F)F)ccc1C(=O)N/N=C/c1ccc(Cl)cc1`: the growth with HCT-15 colon is 5.02% (active); in the experiment with HT29 colon, 3.44% (active); with SNB-75 CNS, -21.9% (active); in the experiment on SNB-19 CNS, 14.6%; with U251 CNS, 2.95% (active); in the experiment with SK-MEL-5 melanoma it was -13.8% (active). In addition, the growth is -0.152% (active) with UACC-62 melanoma, 0.0613% (active) in the experiment with LOX IMVI melanoma and 20.9% in the experiment with SK-MEL-28 melanoma.
